Source: PubChem BioAssay
Sampled rows, rich in hits. Any-hit rate of the full collection: about 2.9%.
KLK7 zymogen act: activators of human kallikrein-7 zymogen | activation, % at 7 µM | 0.9% of 370,000 active | P49862 | purified proKLK7, EDANS-DABCYL substrate fluorescence; 100% is mature enzyme control, 0% vehicle;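 active = activation above the mean of all tested compounds plus 3 SD, computed per campaign excluding outliers beyond control limits, cut at about 13% in these data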
PLCb3 inh: blocks human PLC-beta3 enzyme activity | AID 720704 | 0.18% of 370,000 active | Purified PLC-beta3, fluorogenic substrate, fluorescence | inhibition, % at 12.2 µM; in the data active = inhibition above about 11%;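 note: 0% = median of compound wells on plate and 100% = full blocker control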
ADAM10 inh: inhibits human ADAM10; 0.62% of 370,000 active; O14672; inhibition, % at 7 µM; recombinant ADAM10, EDANS/DABCYL FRET peptide cleavage, 3 h; AID 720582;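 active = inhibition above a per-campaign cutoff equal to the mean of compounds falling between control-based bounds plus 3 SD, cut at about 20% in these data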;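 note: 0% = DMSO wells while the 100% control is not disclosed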
ADAM17 inh: ADAM17 inhibition, QFRET primary screen; P78536; recombinant ADAM17, EDANS/DABCYL FRET peptide cleavage; inhibition, % at 6.95 µM; 0.83% of 370,000 active; AID 720648;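 active = inhibition above the mean of compounds lying between control limits plus 3 SD, set per campaign, cut at about 8.5% in these data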;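 note: 0% = DMSO-only wells as the low control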
PLC-gamma1 inh: blocks human PLC-gamma1 enzyme activity | P19174 | purified PLC-gamma1, fluorogenic substrate, fluorescence | inhibition, % at 12.2 µM | 0.84% of 370,000 active; in the data active = inhibition above about 9.5%
Target sequence (P19174 whole entry, looked up): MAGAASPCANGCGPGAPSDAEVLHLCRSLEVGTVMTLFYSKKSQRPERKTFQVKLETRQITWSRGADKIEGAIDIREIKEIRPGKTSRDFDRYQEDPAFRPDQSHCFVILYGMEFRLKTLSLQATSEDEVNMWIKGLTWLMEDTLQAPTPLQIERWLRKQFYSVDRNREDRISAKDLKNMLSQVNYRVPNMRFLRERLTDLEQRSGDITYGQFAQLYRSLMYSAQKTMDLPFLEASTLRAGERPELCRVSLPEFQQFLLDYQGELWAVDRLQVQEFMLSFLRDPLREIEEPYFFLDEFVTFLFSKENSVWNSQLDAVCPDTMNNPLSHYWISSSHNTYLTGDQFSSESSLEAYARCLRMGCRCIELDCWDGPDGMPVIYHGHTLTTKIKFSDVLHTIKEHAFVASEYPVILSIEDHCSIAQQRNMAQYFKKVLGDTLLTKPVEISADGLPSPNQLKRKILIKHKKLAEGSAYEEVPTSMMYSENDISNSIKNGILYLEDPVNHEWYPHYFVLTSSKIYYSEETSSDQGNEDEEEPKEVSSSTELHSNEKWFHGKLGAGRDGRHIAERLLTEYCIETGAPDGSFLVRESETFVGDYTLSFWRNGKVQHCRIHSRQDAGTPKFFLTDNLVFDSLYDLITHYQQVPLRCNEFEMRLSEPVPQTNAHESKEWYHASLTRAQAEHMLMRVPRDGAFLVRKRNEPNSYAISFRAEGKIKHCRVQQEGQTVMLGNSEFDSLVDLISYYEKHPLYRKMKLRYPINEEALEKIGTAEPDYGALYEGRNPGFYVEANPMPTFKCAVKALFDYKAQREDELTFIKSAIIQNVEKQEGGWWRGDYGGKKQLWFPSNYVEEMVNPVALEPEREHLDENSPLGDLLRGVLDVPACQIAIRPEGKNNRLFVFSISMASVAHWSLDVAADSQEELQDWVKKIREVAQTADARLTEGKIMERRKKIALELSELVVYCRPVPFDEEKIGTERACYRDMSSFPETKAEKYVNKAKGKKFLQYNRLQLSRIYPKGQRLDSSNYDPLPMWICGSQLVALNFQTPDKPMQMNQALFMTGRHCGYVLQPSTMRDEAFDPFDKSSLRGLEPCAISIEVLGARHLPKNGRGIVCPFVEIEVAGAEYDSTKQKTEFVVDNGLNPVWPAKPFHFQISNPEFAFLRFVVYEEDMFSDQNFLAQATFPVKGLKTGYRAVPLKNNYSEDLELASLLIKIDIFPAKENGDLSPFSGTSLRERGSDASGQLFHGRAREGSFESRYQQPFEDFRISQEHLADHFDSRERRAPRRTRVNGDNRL
proKLK7 act conf: confirmation of human kallikrein-7 zymogen activators. shares compounds with KLK7 zymogen act. purified proKLK7, EDANS-DABCYL substrate fluorescence; scaled: vehicle 0, mature enzyme 100. activation, % at 7 µM. 68% of 3,200 active. AID 686949;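 active = activation, as change over the incubation, above the mean of all tested compounds plus 3 SD, cut at about 13% in these data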
EDANS interfere: counter-screen for kallikrein-7 activators: EDANS-DABCYL optical interference; shares compounds with KLK7 zymogen act; EDANS-DABCYL substrate fluorescence interference, no enzyme, 4 h; solvent 0%, active enzyme control 100%; activation, % at 7 µM; 80% of 3,200 active; AID 686952;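 active = activation above the all-compound mean plus 3 SD, ignoring values outside control-based bounds, cut at about 4.8% in these data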;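 note: value is the 4 h activation minus the activation read at time zero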
EDANS interf: optically interferes with EDANS-DABCYL fluorescence, kallikrein-7 activator counter-screen | EC50, µM | 20% of 250 active | shares compounds with KLK7 zymogen act | EDANS-DABCYL peptide fluorescence interference, no enzyme;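 active = compounds that raise the fluorescence signal in this interference counterscreen, with EC50 at or below 10 µM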;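 note: intact quenched peptide substrate alone read at 355 nm excitation and 520 nm emission; signal is fluorescence gain from T0 to T4 after four hours at room temperature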
The depositor's hits bear a star.

For CCNC(=O)OCc1cn(-c2ccccc2)nn1 the results were KLK7 zymogen act -0.4, PLCb3 inh 2.8, ADAM10 inh 3.9, ADAM17 inh 0.1 and PLC-gamma1 inh 2.3.
Screening COc1ccccc1N1CCN(CCCNc2cc(=O)n(C)c(=O)n2C)CC1 returned KLK7 zymogen act -1.1, PLCb3 inh -1.4, ADAM10 inh -16.0, ADAM17 inh 0.5 and PLC-gamma1 inh 1.9.
Cc1ccccc1NC(=O)Cc1nc(COC(=O)c2ccc([N+](=O)[O-])cc2)cs1 was read as KLK7 zymogen act 0.0, PLCb3 inh -8.1, ADAM10 inh -8.5, ADAM17 inh -2.6 and PLC-gamma1 inh -0.7.
COc1ccccc1NC(=O)N1CCN(c2ccccn2)CC1 was read as KLK7 zymogen act -0.2, PLCb3 inh 0.7, ADAM10 inh -25.5, ADAM17 inh -8.7 and PLC-gamma1 inh 0.2.
For CC1=C(C(=O)OCC2CCCO2)C(c2ccncc2)C2=C(CC(C)(C)CC2=O)N1 (stereo not given) the results were KLK7 zymogen act 13.0*, PLCb3 inh -356.9, ADAM10 inh -486.9, ADAM17 inh -163.3, PLC-gamma1 inh -294.9, proKLK7 act conf 21.3* and EDANS interfere 29.3*.
Screening O=C(Cn1cc(Cl)ccc1=O)c1ccc(Cl)cc1 returned KLK7 zymogen act -0.9, PLCb3 inh 3.6, ADAM10 inh -4.2, ADAM17 inh -5.7 and PLC-gamma1 inh 0.8.
`CCCCOC(=O)CCc1n[nH]c(=O)[nH]c1=O` gave KLK7 zymogen act -0.6, PLCb3 inh 2.4, ADAM10 inh 1.9, ADAM17 inh -2.7 and PLC-gamma1 inh -0.8.
Screening O=C(NNC(=O)c1cc(-c2cccnc2)nc2ccccc12)Nc1ccc(Cl)cc1 returned KLK7 zymogen act 0.3, PLCb3 inh -13.3, ADAM10 inh -0.6, ADAM17 inh -4.8 and PLC-gamma1 inh -4.7.
`Cn1c(=O)c2cc(NC(=O)CCc3ccc4c(c3)OCO4)ccc2n1Cc1ccc(F)cc1` gave KLK7 zymogen act 31.6*, PLCb3 inh -259.6, ADAM10 inh inactive, ADAM17 inh -244.2, PLC-gamma1 inh -205.4, proKLK7 act conf 64.8* and EDANS interfere 71.9*.
Screening COC(=O)c1cc(-c2ccc(OC)cc2)nc2nc(SC)[nH]c(=O)c12 returned KLK7 zymogen act 24.6*, PLCb3 inh inactive, ADAM10 inh -490.6, ADAM17 inh -196.1, PLC-gamma1 inh -424.0, proKLK7 act conf 21.3*, EDANS interfere 17.3* and EDANS interf >69.5.
Screening O=C(CN1CCN(C(=O)c2ccccc2)CC1)Nc1ccccc1 returned KLK7 zymogen act 1.3, PLCb3 inh 1.7, ADAM10 inh 0.5, ADAM17 inh 1.1 and PLC-gamma1 inh 4.0.
For O=S(=O)(Nc1cccc(-c2cn3cccnc3n2)c1)c1ccc(Cl)cc1 the results were KLK7 zymogen act 27.8*, PLCb3 inh -370.4, ADAM10 inh inactive, ADAM17 inh -327.6, PLC-gamma1 inh -353.4, proKLK7 act conf 6.3 and EDANS interfere 6.4*.
CCOc1ccc(S(=O)(=O)Nc2cccc(Cl)c2)cc1 was read as KLK7 zymogen act 0.1, PLCb3 inh -1.7, ADAM10 inh 8.2, ADAM17 inh 2.4 and PLC-gamma1 inh 0.1.
For CC[C@@]1(O)C(=O)OCc2c1cc1n(c2=O)Cc2cc3c(CN(C)C)c(O)ccc3nc2-1 the results were KLK7 zymogen act 59.6*, PLCb3 inh inactive, ADAM10 inh -493.6, ADAM17 inh -134.7, PLC-gamma1 inh inactive, proKLK7 act conf 70.0* and EDANS interfere 76.1*.
Screening COc1ccc2c(c1)C(=O)CC(O)(C(F)F)O2 (stereo not given) returned KLK7 zymogen act 45.3*, PLCb3 inh -440.1, ADAM10 inh inactive, ADAM17 inh -222.7, PLC-gamma1 inh -402.1, proKLK7 act conf 40.0* and EDANS interfere 32.8*.
Screening Cc1ccc[n+](-c2[nH]c(=O)sc2/C=N/N=C(\[O-])CCn2c3ccccc3c3ccccc32)c1 returned KLK7 zymogen act -0.2, PLCb3 inh -6.3, ADAM10 inh 0.8, ADAM17 inh 0.3 and PLC-gamma1 inh 1.4.
`CC1CCC2(CC1)NC(=O)N(CC(=O)N(Cc1ccccc1)C(C)(C)C)C2=O` (stereo not given) gave KLK7 zymogen act -0.6, PLCb3 inh -8.9, ADAM10 inh -18.2, ADAM17 inh -7.5 and PLC-gamma1 inh 3.1.
Screening Oc1ccc(C[C@@H]2CNCCN2CCC23CC4CC(CC(C4)C2)C3)cc1 returned KLK7 zymogen act 0.8, PLCb3 inh -1.1, ADAM10 inh -2.0, ADAM17 inh 1.0 and PLC-gamma1 inh 3.4.
`COC(=O)[C@H](C)NC(=O)Nc1ccc(OC)c(OC)c1` gave KLK7 zymogen act -0.3, PLCb3 inh 5.8, ADAM10 inh 3.4, ADAM17 inh -3.2 and PLC-gamma1 inh 1.6.
`COc1cc(OC)cc(C(=O)Nc2cc(-c3cn4cccnc4n3)ccc2C)c1` gave KLK7 zymogen act 13.6*, PLCb3 inh inactive, ADAM10 inh inactive, ADAM17 inh inactive, PLC-gamma1 inh inactive, proKLK7 act conf -92.2 and EDANS interfere -83.2.
Cc1onc(-c2ccccc2Cl)c1C(=O)OCC(=O)N1CCC(C)CC1 was read as KLK7 zymogen act 0.6, PLCb3 inh -7.0, ADAM10 inh -1.6, ADAM17 inh -2.3 and PLC-gamma1 inh -22.4.
Screening COc1cc(NC(=O)COc2ccccc2Cl)ccc1NC(=O)c1cccs1 returned KLK7 zymogen act 63.3*, PLCb3 inh -181.7, ADAM10 inh -223.9, ADAM17 inh -103.1, PLC-gamma1 inh -100.0, proKLK7 act conf 15.1*, EDANS interfere 8.8* and EDANS interf 8.6*.
Screening Cc1cc(C(=O)COc2ccc3ccc(=O)oc3c2)c(C)n1Cc1cccs1 returned KLK7 zymogen act 77.9*, PLCb3 inh -199.0, ADAM10 inh inactive, ADAM17 inh -267.2, PLC-gamma1 inh -170.6, proKLK7 act conf 73.1* and EDANS interfere 89.4*.
O=C(O)c1ccc(OCc2ccc(C(=O)O)o2)cc1 was read as KLK7 zymogen act 0.5, PLCb3 inh -4.6, ADAM10 inh -6.6, ADAM17 inh -4.0 and PLC-gamma1 inh -1.4.
`COC(=O)C1=CN(CC2CCCO2)C=C(C(=O)OC)C1c1ccsc1` (stereo not given) gave KLK7 zymogen act 27.4*, PLCb3 inh inactive, ADAM10 inh inactive, ADAM17 inh inactive, PLC-gamma1 inh inactive, proKLK7 act conf 33.7*, EDANS interfere 18.3* and EDANS interf >69.5.
